Test [1] is described as follows: NCI Yeast Anticancer Drug Screen. Data for the rad50 strain (AID 155).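 Also: 0% = growth of vehicle-only cultures of the same strain.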 To be noted: S. cerevisiae rad50 strain growth inhibition; at 50.0 µM; stronger effect = higher value. In outline:
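Readout: growth inhibition relative to vehicle-treated cultures. Compound exposure was carried out in a genetically defined yeast strain deficient in DNA damage repair.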

Test [2] can be described thus: NCI Yeast Anticancer Drug Screen. Data for the mec2-1 strain (AID 157). The conditions noted are these: S. cerevisiae mec2-1 strain, at 50.0 µM, stronger effect = higher value. In outline: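 Vehicle-treated cultures served as reference for growth inhibition of compound-exposed mec2-1 yeast.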
The nature of test [3]: NCI Yeast Anticancer Drug Screen. Data for the sgs1 mgt1 strain (AID 161).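 Also: 0% = growth of cultures given vehicle only.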 The conditions noted are these: S. cerevisiae sgs1 mgt1 strain, at 50.0 µM, stronger effect = higher value. In outline:
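Mutant yeast exposed to compound; growth scored against vehicle-only wells.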

A short description of test [4]: NCI Yeast Anticancer Drug Screen. Data for the cln2 rad14 strain (AID 165).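 Also: 0% = growth equal to vehicle treated cultures.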 The conditions noted are these: S. cerevisiae cln2 rad14 strain, at 50.0 µM, stronger effect = higher value. The method in brief: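 Each compound was tested on cln2 rad14 yeast. Inhibition of growth was calculated against vehicle-exposed controls.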
Test [5] in a line: NCI Yeast Anticancer Drug Screen. Data for the bub3 strain (AID 167). The conditions noted are these: S. cerevisiae bub3 mutant strain, at 50.0 µM, stronger effect = higher value. The method in brief:
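Readout: yeast growth inhibition, expressed relative to vehicle-only wells. The test organism is a mutant strain from a panel with lesions in DNA repair or checkpoint genes.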

The nature of test [6]: NCI Yeast Anticancer Drug Screen. Data for the mlh1 rad18 strain (AID 175). The conditions noted are these: S. cerevisiae mlh1 rad18 strain growth inhibition; at 50.0 µM; stronger effect = higher value. In outline: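 Vehicle-treated cultures served as the reference for growth inhibition in a yeast strain carrying DNA damage repair alterations exposed to each compound.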

Compounds without any hit were thinned out: in the full panel of roughly 79,000, 15% have a hit. A number with no mark means an inactive call. Calls of active or inactive are those of the source. Rule as the data show it: active = growth inhibition above about 70%; inactive = the rest.

As for `CN1CCCNCCN(CCc2ccccn2)CCCN(C)CC1`, the growth inhibition in test [1] was 2.75%; in test [2] it was -1.5%; in test [3], -12.5%; in test [4] it was -7.75%; in test [5] it was 0.15%; in test [6] it was 6.65%.

`O=[N+]([O-])c1ccc(C=Nc2ccccc2)cc1`: the growth inhibition in test [1] was 41.1%; in test [2] it was 24.1%; in test [3], 30.9%; in test [4], 11.9%; in test [5] it was 1%; in test [6], 26.4%.

In the case of `CCN(Cc1cccc(S(=O)(=O)O)c1)c1ccc(C(=C2C=CC(=[N+](CC)Cc3cccc(S(=O)(=O)O)c3)C=C2)c2ccc(O)cc2S(=O)(=O)O)cc1`, the growth inhibition was -115% in test [1]; -127% in test [2]; -71.2% in test [3]; -110% in test [4]; -136% in test [5]; -137% in test [6].

For the molecule `CCOC(=O)C1=C(C(C)=O)C(c2ccccc2[N+](=O)[O-])C(C(C)=O)=C(C(=O)OCC)N1`, the growth inhibition is -7.35% in test [1]; 10.4% in test [2]; -9.2% in test [3]; -6.85% in test [4]; -9% in test [5]; 9.25% in test [6].

For the molecule `CCCCCCCCCCCCCCCCCCCCCC(=O)O`, the growth inhibition in test [1] was -16.1%; in test [2], -21.4%; in test [3], -21.1%; in test [4], -28.3%; in test [5] it was -2.15%; in test [6], -18.1%.

As for `CCOC(=O)C(C#N)C(=O)c1ccccc1-c1ccccc1[N+](=O)[O-]` (stereo unspecified), the growth inhibition is 7.9% in test [1]; 1.1% in test [2]; 3.35% in test [3]; -9.4% in test [4]; -13.2% in test [5]; 5% in test [6].

Take `O=c1cc([O-])[n+](C2OC(CO)C(O)C2O)c2sccn12` (stereo unspecified): the growth inhibition in test [1] is 10.2%; in test [2], 9.2%; in test [3], 16.6%; in test [4] it was -0.5%; in test [5], -2.55%; in test [6], -2.8%.

Consider `Cc1cc(=O)n(NC(N)=O)c(C)c1C(=O)O`, for which the growth inhibition in test [1] is -0.8%; in test [2], 0.45%; in test [3], -13.8%; in test [4] it was -29.5%; in test [5], -1.3%; in test [6], -5.45%.

For `O=C(O)COc1ccccc1OCC(=O)O`, the growth inhibition in test [1] was 17.4%; in test [2], 7.3%; in test [3], -8.6%; in test [4], 0.6%; in test [5], -0.1%; in test [6], 1.2%.

On to `OCC(CBr)(CBr)CBr`, for which the growth inhibition in test [1] was 2.45%; in test [2], -2%; in test [3], 8.25%; in test [4], 19.3%; in test [5] it was 4.45%; in test [6], -3.85%.

Consider `C/C(=N\NS(=O)(=O)c1ccccc1)c1ccccc1`, for which the growth inhibition is 5.95% in test [1]; 3.4% in test [2]; 3.5% in test [3]; 28.6% in test [4]; 1.1% in test [5]; 20.5% in test [6].

In the case of `O=C(Cl)c1cc(C(=O)Cl)cc(C(=O)Cl)c1`, the growth inhibition in test [1] was -28.6%; in test [2] it was -51.2%; in test [3], -24.2%; in test [4], 7.15%; in test [5], -28.4%; in test [6], -28.6%.

`CN(C)c1ccc2c(SCC(=O)OCC(=O)C3(O)CCC4C5CCC6=CC(=O)C=CC6(C)C5C(O)CC43C)c3ccc(N(C)C)cc3nc2c1` (stereo unspecified): the growth inhibition was 42.6% in test [1]; 45.4% in test [2]; 57.2% in test [3]; 60% in test [4]; 42.2% in test [5]; 60.9% in test [6].

Take `CCc1n[nH]c(=O)n1NC(=O)/C=C\C(=O)O`: the growth inhibition was -12.2% in test [1]; -16.1% in test [2]; -23.9% in test [3]; -17.7% in test [4]; -10.7% in test [5]; -25.5% in test [6].

Consider `COC(=O)C1(C(=O)OC)O[C@@H](c2ccccc2)[C@H]2C(=O)N(C)C(=O)[C@H]21`, for which the growth inhibition is 7.05% in test [1]; 0.9% in test [2]; 7.45% in test [3]; 8.8% in test [4]; -1.1% in test [5]; 13.8% in test [6].

As to `CCOC(=O)CSCCC(=O)OC`, the growth inhibition in test [1] is -1.3%; in test [2], 3.1%; in test [3], -0.8%; in test [4], -5.5%; in test [5], -0.05%; in test [6], 1.35%.

Regarding `COC(=O)C(=O)C1CCc2c(C(=O)OC)nc3[nH]n(-c4ccccc4)c(=O)c3c21` (stereo unspecified), the growth inhibition in test [1] is 12.1%; in test [2], -14.3%; in test [3] it was 4.2%; in test [4], -30.2%; in test [5] it was 25.1%; in test [6], 0.25%.

Turning to `CCc1ccccc1NC(=O)/C=N/O`, the growth inhibition was -27.9% in test [1]; -24.1% in test [2]; -17.6% in test [3]; -7.3% in test [4]; -22.6% in test [5]; -11.2% in test [6].

In the case of `CC(=O)c1cccc(NC(=O)OC2CCCC(C)C2)c1` (stereo unspecified), the growth inhibition in test [1] is 29.8%; in test [2], 60.7%; in test [3] it was 59.6%; in test [4], 19.4%; in test [5] it was 54%; in test [6], 43.1%.

`Nc1nc2c(c(=O)[nH]1)C(c1ccc(Cl)cc1)C=C(c1ccccc1)N2` (stereo unspecified): the growth inhibition in test [1] is 5.6%; in test [2] it was 14.8%; in test [3] it was 3.8%; in test [4] it was -1.85%; in test [5], -4.75%; in test [6], -33.5%.

As for `CC1(CO)CSC(Nc2ccc(F)cc2)=N1` (stereo unspecified), the growth inhibition in test [1] is -7.4%; in test [2], -11.1%; in test [3] it was 14.8%; in test [4] it was 14.8%; in test [5] it was 2.4%; in test [6] it was 3.35%.

As for `Cn1c(=O)c2c(-c3ccccc3)cc(-c3ccccc3)nc2n(C)c1=O`, the growth inhibition in test [1] is -18.8%; in test [2], -16.1%; in test [3], 1.95%; in test [4], -30.7%; in test [5], -10.7%; in test [6], -21.4%.

For `C1=NC(c2ccccc2)=CN(C2CCCCCCC2)C1(c1ccccc1)C1CCCCCCC1` (stereo unspecified), the growth inhibition is 40% in test [1]; 72.2% (active) in test [2]; 40.2% in test [3]; 45.6% in test [4]; 61.4% in test [5]; 50.4% in test [6].

Regarding `CCOC(=O)/C(C#N)=C/c1ccnc2ccccc12`, the growth inhibition in test [1] was -39.7%; in test [2], -46.5%; in test [3], -30.8%; in test [4], -45.4%; in test [5], -29.1%; in test [6], -23.1%.

In the case of `CSc1cc(C)c(O)c(CO)c1`, the growth inhibition was 6.7% in test [1]; 2.9% in test [2]; 18.2% in test [3]; -2.35% in test [4]; 12.7% in test [5]; 3% in test [6].

Turning to `CC1(C)C([N+](C)(C)C)CS1(=O)=O` (stereo unspecified), the growth inhibition was 1.9% in test [1]; -18.9% in test [2]; -13.8% in test [3]; -11.1% in test [4]; 9.65% in test [5]; -6.45% in test [6].

Turning to `C=C1C(=O)OC2C1CC(OC(C)=O)/C(C)=C/CCC1(C)OC21` (stereo unspecified), the growth inhibition in test [1] is -4.5%; in test [2], -35.3%; in test [3], 6%; in test [4], -6.25%; in test [5], -27.6%; in test [6], -68.2%.

Regarding `NC(CC(F)(F)F)C(=O)O` (stereo unspecified), the growth inhibition is 22.9% in test [1]; 4.2% in test [2]; 16.7% in test [3]; 31.3% in test [4]; -2.65% in test [5]; 11.9% in test [6].

In the case of `O=C(/C(N=Nc1ccccc1)=C(\O)c1ccccc1)c1ccccc1`, the growth inhibition in test [1] is -8.15%; in test [2], -9.7%; in test [3] it was 2.45%; in test [4] it was 11.8%; in test [5] it was 7.05%; in test [6] it was -6.2%.

For the molecule `CCN(CC)CCN(CCN(CC)CC)c1ccc2ccccc2c1`, the growth inhibition is 18.9% in test [1]; -12.8% in test [2]; 7.3% in test [3]; 5.05% in test [4]; 16.2% in test [5]; 32.5% in test [6].

For `CC(O)CNc1ncnc2c1cnn2C` (stereo unspecified), the growth inhibition in test [1] was -4.1%; in test [2] it was -24.9%; in test [3], -10.2%; in test [4], 8.8%; in test [5], -4.3%; in test [6] it was 12.8%.

`Nc1cccc(C(F)(F)F)c1`: the growth inhibition in test [1] is -20.8%; in test [2] it was 0.25%; in test [3], -16.3%; in test [4] it was -58.5%; in test [5], 18.4%; in test [6], -0.05%.

On to `Cc1csc(NNC(=O)Nc2ccccc2)n1`, for which the growth inhibition is 36.7% in test [1]; 14.2% in test [2]; -35.5% in test [3]; 18.4% in test [4]; -8.65% in test [5]; 7.5% in test [6].

`CC1(C)OC[C@@H](O)[C@H](C#N)CO1`: the growth inhibition in test [1] is 17.6%; in test [2], 27.6%; in test [3] it was 3.75%; in test [4], 19.6%; in test [5], -0.95%; in test [6] it was -18.1%.

As for `N#Cc1ccc(OCCCCOc2ccc([N+](=O)[O-])cc2Cl)cc1`, the growth inhibition was 5.75% in test [1]; -10.7% in test [2]; -19.4% in test [3]; -3.8% in test [4]; 4.65% in test [5]; 20% in test [6].

As for `CC1CCCCN1P(N1CCCCC1C)N1CCCCC1C` (stereo unspecified), the growth inhibition in test [1] was 36.4%; in test [2], 20.4%; in test [3], 29%; in test [4] it was 25.6%; in test [5], 23.4%; in test [6] it was 33.5%.

Source of the values: PubChem BioAssay (NCI).
